Results on two sequences are retold here after PMC7862700, “An all-to-all approach to the identification of sequence-specific readers for epigenetic DNA modifications on cytosine”.

Common to all, as to experiment: DAPPL (digital affinity profiling via proximity ligation, sequencing); 10 mM Tris-HCl pH 7.5, 50 mM NaCl, 1 mM DTT, 4% glycerol, room temperature, 30 min; GST-TFs on glutathione beads, 16-mer random dsDNA library, 0.1% formaldehyde crosslink after washing; high values mean tight binding
Common to all, as to conditions: protein: recombinant; tags: N-terminal GST; dsDNA, one strand shown

The target of assay [1] is T1, FLI1 (Homo sapiens, UniProt Q01543 1-452).
T1 sequence: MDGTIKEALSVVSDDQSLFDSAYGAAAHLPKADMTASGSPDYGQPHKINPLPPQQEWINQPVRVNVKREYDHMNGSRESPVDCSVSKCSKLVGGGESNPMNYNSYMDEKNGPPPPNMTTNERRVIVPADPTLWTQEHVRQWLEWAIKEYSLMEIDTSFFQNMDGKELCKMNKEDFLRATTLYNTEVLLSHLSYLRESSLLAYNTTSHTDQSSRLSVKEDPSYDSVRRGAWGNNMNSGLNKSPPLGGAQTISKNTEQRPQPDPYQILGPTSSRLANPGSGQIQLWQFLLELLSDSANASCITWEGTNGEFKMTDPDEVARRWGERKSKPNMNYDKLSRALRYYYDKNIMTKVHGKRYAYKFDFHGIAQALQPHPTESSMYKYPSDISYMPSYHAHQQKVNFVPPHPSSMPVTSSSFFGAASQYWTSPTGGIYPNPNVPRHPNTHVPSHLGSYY
The method in brief:
(§1)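 GST fusions of human transcription factors were expressed in yeast and captured with glutathione beads. Once given DNA barcodes and pooled alongside a tag-only sample, they were incubated for 30 min at room temperature with 200 nmole of a random double-stranded 16-mer DNA library in Tris/NaCl/DTT/glycerol buffer, then washed, crosslinked (0.1% formaldehyde), proximity-ligated, PCR-amplified and sequenced on an Illumina NextSeq500. The binding signal of each hexamer is its read frequency for a factor divided by its frequency for the tag-only sample.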

Assay [2] addresses T2, ELK1 (Homo sapiens, UniProt P19419 1-428).
T2 sequence: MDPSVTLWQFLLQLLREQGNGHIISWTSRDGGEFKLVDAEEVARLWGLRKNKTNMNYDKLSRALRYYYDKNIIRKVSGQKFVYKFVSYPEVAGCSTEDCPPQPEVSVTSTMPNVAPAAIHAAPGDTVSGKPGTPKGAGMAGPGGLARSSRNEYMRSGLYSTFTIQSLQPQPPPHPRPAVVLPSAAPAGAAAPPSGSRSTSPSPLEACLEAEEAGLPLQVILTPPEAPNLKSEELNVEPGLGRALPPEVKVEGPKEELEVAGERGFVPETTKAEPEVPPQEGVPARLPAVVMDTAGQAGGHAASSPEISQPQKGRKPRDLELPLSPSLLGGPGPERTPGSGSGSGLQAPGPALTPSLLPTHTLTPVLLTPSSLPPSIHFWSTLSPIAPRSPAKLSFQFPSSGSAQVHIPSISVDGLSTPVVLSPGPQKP
The method in brief:
as §1

Assay [3] concerns the target T3, GABPA (Homo sapiens, UniProt Q06546 1-454).
T3 sequence: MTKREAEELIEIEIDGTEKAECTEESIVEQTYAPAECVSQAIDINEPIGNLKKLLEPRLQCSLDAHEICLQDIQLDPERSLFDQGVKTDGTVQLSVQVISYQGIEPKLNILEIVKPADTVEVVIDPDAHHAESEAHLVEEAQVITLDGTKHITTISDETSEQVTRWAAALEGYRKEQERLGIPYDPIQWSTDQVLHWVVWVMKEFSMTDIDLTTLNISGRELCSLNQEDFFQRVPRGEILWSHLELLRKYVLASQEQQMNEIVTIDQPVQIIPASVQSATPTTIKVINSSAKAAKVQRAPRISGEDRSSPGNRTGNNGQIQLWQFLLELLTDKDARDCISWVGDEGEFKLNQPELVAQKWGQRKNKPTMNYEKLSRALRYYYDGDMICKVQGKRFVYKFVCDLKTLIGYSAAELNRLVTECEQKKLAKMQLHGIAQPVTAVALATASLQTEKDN
The method, boiled down: as §1

For assay [4], the target named is T4, ERG (Homo sapiens, UniProt P11308 1-479).
T4 sequence: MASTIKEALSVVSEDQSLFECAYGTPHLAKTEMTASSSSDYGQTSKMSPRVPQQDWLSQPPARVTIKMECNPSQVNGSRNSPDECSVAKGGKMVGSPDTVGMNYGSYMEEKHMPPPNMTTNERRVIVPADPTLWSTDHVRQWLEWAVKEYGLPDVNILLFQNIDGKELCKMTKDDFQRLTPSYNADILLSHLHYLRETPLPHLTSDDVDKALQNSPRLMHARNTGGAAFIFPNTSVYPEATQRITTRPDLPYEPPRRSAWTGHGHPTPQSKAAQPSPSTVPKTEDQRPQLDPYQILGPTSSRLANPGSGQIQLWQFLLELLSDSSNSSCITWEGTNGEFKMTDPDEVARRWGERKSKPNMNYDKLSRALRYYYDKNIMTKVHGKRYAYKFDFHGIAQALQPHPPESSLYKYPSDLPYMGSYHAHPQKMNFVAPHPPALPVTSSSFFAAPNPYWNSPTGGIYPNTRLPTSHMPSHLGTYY
The method, boiled down:
as §1

The target in assay [5] is ELF1 (Homo sapiens, UniProt P32519 1-619). The method in brief: as §1
The target of assay [6] is T5, EHF (Homo sapiens, UniProt Q9NZC4 1-300).
T5 sequence: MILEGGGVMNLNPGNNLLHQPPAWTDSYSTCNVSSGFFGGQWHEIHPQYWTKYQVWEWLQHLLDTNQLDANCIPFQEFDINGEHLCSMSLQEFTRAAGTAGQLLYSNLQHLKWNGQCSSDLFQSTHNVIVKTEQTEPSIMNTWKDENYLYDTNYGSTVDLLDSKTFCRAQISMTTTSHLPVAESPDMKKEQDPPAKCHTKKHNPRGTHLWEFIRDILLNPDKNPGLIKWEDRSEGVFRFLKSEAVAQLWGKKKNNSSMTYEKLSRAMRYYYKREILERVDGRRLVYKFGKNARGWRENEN
The method, boiled down:
as §1

For assay [7], the target named is SPI1 (Homo sapiens, UniProt P17947 1-270). The method, boiled down:
as §1

In assay [8] the target is SPIB (Homo sapiens, UniProt Q01892 1-262). The method in brief: as §1
For assay [9], the target named is T6, ELK3 (Homo sapiens, UniProt P41970 1-407).
T6 sequence: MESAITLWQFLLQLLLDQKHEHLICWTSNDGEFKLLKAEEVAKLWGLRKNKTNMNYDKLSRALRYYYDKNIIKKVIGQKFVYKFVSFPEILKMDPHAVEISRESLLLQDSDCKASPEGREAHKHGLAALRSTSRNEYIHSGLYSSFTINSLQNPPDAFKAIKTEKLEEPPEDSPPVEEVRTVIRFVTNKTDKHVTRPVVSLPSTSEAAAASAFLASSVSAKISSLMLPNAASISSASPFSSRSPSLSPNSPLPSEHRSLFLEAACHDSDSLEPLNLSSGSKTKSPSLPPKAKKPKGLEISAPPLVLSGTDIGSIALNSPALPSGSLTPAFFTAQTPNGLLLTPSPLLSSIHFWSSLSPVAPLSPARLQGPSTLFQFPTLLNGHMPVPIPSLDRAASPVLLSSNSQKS
The method in brief: as §1

For assay [10], the target named is T7, FEV (Homo sapiens, UniProt Q99581 1-238).
T7 sequence: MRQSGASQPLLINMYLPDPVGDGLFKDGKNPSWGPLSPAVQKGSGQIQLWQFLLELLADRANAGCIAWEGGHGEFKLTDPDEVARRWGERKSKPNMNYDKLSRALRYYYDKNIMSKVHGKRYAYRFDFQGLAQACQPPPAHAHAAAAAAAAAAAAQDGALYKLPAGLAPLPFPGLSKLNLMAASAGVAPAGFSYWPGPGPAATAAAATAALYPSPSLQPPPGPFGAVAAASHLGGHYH
The method, boiled down:
as §1

The target of assay [11] is ETV5 (Homo sapiens, UniProt P41161 1-510). The method, boiled down:
as §1

Assay [12] deals with T8, SPIC (Homo sapiens, UniProt Q8N5J4 1-248).
T8 sequence: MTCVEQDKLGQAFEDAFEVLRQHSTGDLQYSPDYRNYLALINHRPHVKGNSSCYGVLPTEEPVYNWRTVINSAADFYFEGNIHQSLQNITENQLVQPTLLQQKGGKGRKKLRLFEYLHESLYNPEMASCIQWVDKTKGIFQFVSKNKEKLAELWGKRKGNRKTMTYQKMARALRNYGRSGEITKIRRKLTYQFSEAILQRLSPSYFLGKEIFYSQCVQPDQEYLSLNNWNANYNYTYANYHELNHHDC
The method, boiled down:
as §1

For assay [13], the target named is ELF4 (Homo sapiens, UniProt Q99607 1-663). The method in brief:
as §1

For assay [14], the target named is T9, ELK4 (Homo sapiens, UniProt P28324-2 1-405).
T9 sequence: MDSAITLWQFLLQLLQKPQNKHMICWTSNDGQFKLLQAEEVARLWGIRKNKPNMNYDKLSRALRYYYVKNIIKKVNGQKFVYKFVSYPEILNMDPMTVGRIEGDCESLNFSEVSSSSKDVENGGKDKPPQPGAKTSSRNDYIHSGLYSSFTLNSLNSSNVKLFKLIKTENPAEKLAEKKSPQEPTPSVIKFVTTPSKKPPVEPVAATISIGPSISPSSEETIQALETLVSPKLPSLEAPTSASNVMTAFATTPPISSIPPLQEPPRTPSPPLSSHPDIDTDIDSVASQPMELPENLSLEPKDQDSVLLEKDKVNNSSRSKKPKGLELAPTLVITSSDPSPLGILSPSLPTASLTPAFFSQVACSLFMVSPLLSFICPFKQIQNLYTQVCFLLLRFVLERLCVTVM
The method in brief:
as §1

Assay [15] concerns the target T10, ETV2 (Homo sapiens, UniProt O00321 1-342).
T10 sequence: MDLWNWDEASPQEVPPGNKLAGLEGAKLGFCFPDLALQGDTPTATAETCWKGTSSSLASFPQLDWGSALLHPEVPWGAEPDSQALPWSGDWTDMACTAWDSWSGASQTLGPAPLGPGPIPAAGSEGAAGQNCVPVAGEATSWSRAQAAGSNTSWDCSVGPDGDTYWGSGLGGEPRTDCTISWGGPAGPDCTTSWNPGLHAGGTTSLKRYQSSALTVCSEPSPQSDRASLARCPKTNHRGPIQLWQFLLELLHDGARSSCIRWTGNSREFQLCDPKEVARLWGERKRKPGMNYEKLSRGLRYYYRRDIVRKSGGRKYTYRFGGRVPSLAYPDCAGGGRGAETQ
The method in brief:
as §1

Assay [16] has as its target T11, ELF3 (Homo sapiens, UniProt P78545 1-371).
T11 sequence: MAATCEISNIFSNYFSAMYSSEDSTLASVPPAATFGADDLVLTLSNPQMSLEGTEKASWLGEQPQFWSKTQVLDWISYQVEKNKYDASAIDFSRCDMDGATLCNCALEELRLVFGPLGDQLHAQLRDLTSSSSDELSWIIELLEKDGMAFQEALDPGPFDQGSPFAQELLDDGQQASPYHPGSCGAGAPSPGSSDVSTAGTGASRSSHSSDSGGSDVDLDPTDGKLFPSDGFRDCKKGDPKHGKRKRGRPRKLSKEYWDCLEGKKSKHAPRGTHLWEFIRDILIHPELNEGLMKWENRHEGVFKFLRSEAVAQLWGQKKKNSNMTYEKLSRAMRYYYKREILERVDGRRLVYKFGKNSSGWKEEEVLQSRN
The method in brief: as §1

The target in assay [17] is ETV1 (Homo sapiens, UniProt P50549 1-477). The method, boiled down:
as §1

Sequence of ELF4 (Q99607 whole entry): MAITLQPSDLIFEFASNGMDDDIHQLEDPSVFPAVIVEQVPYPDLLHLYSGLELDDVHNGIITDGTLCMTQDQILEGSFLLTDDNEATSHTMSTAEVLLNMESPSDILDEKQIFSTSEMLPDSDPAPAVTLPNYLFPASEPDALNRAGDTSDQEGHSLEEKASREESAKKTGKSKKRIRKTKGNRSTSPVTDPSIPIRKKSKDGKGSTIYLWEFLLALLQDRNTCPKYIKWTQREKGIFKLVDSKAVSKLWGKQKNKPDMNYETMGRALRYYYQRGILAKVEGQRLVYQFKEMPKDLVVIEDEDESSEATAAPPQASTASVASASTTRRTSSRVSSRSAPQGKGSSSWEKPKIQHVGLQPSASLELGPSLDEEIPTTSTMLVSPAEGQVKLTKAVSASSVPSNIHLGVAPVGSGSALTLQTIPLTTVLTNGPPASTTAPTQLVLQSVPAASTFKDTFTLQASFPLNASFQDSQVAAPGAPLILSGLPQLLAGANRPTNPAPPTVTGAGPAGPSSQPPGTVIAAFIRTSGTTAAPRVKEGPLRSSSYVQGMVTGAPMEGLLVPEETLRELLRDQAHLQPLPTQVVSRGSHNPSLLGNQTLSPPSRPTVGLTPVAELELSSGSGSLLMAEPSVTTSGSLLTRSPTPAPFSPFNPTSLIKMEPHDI
Sequence of ETV1 (P50549 whole entry): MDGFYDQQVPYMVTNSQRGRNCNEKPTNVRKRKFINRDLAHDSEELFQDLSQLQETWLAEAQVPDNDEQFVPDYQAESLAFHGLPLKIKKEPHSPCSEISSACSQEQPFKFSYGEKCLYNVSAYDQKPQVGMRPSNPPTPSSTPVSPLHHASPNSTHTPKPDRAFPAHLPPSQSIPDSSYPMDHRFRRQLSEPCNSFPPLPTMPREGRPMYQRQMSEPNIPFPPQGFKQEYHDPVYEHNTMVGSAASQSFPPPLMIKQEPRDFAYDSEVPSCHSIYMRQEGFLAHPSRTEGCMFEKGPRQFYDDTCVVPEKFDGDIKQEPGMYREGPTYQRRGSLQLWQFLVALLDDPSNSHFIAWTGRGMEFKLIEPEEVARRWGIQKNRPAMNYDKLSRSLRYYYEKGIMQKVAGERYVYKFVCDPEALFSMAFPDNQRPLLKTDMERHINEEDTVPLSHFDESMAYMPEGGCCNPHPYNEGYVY
Sequence of ETV5 (P41161 whole entry): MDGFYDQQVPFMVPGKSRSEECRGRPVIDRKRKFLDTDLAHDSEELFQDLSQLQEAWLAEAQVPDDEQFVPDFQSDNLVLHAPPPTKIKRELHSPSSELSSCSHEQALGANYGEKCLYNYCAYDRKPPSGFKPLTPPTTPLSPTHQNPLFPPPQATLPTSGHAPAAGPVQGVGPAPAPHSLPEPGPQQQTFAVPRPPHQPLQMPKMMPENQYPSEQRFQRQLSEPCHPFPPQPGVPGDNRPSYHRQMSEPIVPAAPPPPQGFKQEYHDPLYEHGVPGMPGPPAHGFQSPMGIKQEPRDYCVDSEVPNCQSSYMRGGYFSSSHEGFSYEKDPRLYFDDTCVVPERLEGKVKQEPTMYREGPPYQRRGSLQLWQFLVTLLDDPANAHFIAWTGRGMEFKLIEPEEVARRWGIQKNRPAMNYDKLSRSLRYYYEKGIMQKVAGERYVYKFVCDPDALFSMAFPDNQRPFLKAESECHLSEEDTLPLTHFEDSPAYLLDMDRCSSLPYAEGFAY
Sequence of SPIB (Q01892 whole entry): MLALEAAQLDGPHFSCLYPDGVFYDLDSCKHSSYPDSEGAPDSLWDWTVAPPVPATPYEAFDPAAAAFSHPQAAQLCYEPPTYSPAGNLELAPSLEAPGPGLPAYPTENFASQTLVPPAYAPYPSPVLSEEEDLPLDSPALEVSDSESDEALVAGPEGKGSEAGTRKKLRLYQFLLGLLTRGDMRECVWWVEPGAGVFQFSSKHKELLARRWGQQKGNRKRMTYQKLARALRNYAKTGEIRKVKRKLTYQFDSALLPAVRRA
Sequence of ELF1 (P32519 whole entry): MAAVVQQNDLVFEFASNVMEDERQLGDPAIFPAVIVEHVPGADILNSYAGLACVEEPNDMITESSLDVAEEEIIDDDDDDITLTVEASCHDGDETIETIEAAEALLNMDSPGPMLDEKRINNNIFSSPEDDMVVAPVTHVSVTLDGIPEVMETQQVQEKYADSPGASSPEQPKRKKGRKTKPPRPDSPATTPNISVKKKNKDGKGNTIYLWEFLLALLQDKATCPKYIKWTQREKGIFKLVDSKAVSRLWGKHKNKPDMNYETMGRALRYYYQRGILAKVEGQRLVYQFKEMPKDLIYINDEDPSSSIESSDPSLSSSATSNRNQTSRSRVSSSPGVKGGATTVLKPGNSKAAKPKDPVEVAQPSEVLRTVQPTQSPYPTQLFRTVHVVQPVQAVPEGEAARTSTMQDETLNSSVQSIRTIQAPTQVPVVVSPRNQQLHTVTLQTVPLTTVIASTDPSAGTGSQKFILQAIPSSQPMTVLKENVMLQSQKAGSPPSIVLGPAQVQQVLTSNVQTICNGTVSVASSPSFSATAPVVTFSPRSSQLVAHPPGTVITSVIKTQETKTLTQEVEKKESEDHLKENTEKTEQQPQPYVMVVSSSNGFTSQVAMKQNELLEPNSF

With CCGGCC, the binding signal in assay [1] was 1.27 fold enrichment (6-mer frequency, TF over GST control); in [2] it was 1.27 fold enrichment (6-mer frequency, TF over GST control); in assay [3], 1.13 fold enrichment (6-mer frequency, TF over GST control); in assay [4], 1.18 fold enrichment (6-mer frequency, TF over GST control); in assay [5] it was 1.16 fold enrichment (6-mer frequency, TF over GST control); in [6], 1.1 fold enrichment (6-mer frequency, TF over GST control). Moreover, the binding signal in assay [7] is 1.04 fold enrichment (6-mer frequency, TF over GST control); in assay [8] it was 1.18 fold enrichment (6-mer frequency, TF over GST control); in assay [9], 1.33 fold enrichment (6-mer frequency, TF over GST control); in [10], 1.54 fold enrichment (6-mer frequency, TF over GST control); in assay [11] it was 1.17 fold enrichment (6-mer frequency, TF over GST control); in [12] it was 1.32 fold enrichment (6-mer frequency, TF over GST control). In addition, the binding signal in assay [13] is 1.08 fold enrichment (6-mer frequency, TF over GST control); in assay [14], 1.27 fold enrichment (6-mer frequency, TF over GST control); in assay [15], 1.22 fold enrichment (6-mer frequency, TF over GST control); in [16] it was 1.14 fold enrichment (6-mer frequency, TF over GST control); in assay [17], 1.27 fold enrichment (6-mer frequency, TF over GST control).
Take CCCGGC: the binding signal in assay [1] is 1.15 fold enrichment (6-mer frequency, TF over GST control); in assay [2], 1.25 fold enrichment (6-mer frequency, TF over GST control); in assay [3], 1.1 fold enrichment (6-mer frequency, TF over GST control); in assay [4], 1.15 fold enrichment (6-mer frequency, TF over GST control); in [5], 1.17 fold enrichment (6-mer frequency, TF over GST control); in assay [6], 1.06 fold enrichment (6-mer frequency, TF over GST control). The binding signal in assay [7] is 1.13 fold enrichment (6-mer frequency, TF over GST control); in [8] it was 1.13 fold enrichment (6-mer frequency, TF over GST control); in assay [9] it was 1.22 fold enrichment (6-mer frequency, TF over GST control); in [10], 1.16 fold enrichment (6-mer frequency, TF over GST control); in assay [11], 1.15 fold enrichment (6-mer frequency, TF over GST control); in assay [12] it was 1.11 fold enrichment (6-mer frequency, TF over GST control). Besides, the binding signal is 1.19 fold enrichment (6-mer frequency, TF over GST control) in [13]; 1.27 fold enrichment (6-mer frequency, TF over GST control) in [14]; 1.07 fold enrichment (6-mer frequency, TF over GST control) in assay [15]; 1.01 fold enrichment (6-mer frequency, TF over GST control) in assay [16]; 1.19 fold enrichment (6-mer frequency, TF over GST control) in assay [17].
